From PubChem BioAssay AID455 (Sanford-Burnham Center for Chemical Genomics, 2006)
In all, about 10,000 compounds went through this assay and about 20 (0.2%) were called active. The sample holds actives, similar compounds and a random draw of the others, so the mix is not that of the screen. Unmarked numbers belong to inactive results.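 How the source made its calls: active means a compound raising TNF-alpha-driven VCAM-1 surface staining, with its hit status upheld on visual or statistical review; inactive means the rest, including hits rejected on review.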

Assay: boosters of cytokine-driven VCAM-1 levels – cell-based, plate reader, pooled HUVEC, TNFa stimulus (AID 455);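 on augmentation: 0% = TNFa plus DMSO wells and 100% = a visually confirmed top hit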
Conditions: HUVEC TNFa-induced VCAM-1 immunofluorescence; active compounds read high, 100% set by best visually verified hit,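 tested at 5 µM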

Compound	augmentation
CC(C)N=c1cc2n(-c3ccc(Cl)cc3)c3ccccc3nc-2cc1Nc1ccc(Cl)cc1	74% (active)
COC(=O)Cc1c(C)c2ccc(OCC(=O)N3CCOCC3)cc2oc1=O	inactive
Cc1nnc(NC(=O)CSc2nc3c(c(=O)n2C)SC(C)C3)s1 (configuration not stated)	inactive
CCOC(=O)c1ccccc1NC(=O)CSc1nc2c(c(=O)n(C)c(=O)n2C)n1C	inactive
CCCSc1nnc(N2C(=O)CC(c3ccsc3)C3=C2CCCC3=O)s1 (configuration not stated)	inactive
CCN(CC)c1ccc2cc(-c3nc4ccccc4[nH]3)c(=O)oc2c1	100% (active)
CCOc1ccccc1C(=O)Nc1nnc(CC)s1	inactive
O=c1c2[nH]c3ccc(Cl)cc3c2ncn1Cc1ccccn1	100% (active)
CCOc1ccc(OCC)c(NC(=O)CCCN2C(=O)c3cccnc3C2=O)c1	inactive
Cc1ccn2cc(CCNC(=O)CC(C)(C)C)nc2c1	inactive
CN(C)c1ccc(CNn2cnnc2)cc1	inactive
COc1cccc(NC(=O)CN2CCN(c3ccccc3F)CC2)c1	inactive
CCOC(=O)N1CCN(C(=O)COc2ccc(Br)cc2Cl)CC1	61.2%
COCCn1c(-c2ccc(OC)c(OC)c2)nc2ccccc21	100% (active)
COc1ccc(-c2nnc(SCC(=O)NC(=O)NCc3ccco3)o2)cc1	inactive
COc1cc2[nH]c(=O)c(C(=O)NCCCN3CCCCC3)c(O)c2cc1OC	inactive
O=C(CCN1C(=O)COc2ccccc21)NCCN1CCN(c2cccc(Cl)c2)CC1	inactive
CCOC(=O)c1ccc(N(CC(=O)NC2CCCC2)C(=O)CNC(=O)c2ccco2)cc1	inactive
COc1ccc(C(=O)N2CCCc3ccccc32)cc1	inactive
O=C(Nc1ccc2c(c1)OCO2)N1CCN(c2ncccn2)CC1	inactive
Nc1nc(N2C(=O)C3CC=CCC3C2=O)nn1-c1ccccc1 (configuration not stated)	inactive
CCN1CCN(c2nc(C)nc3c2sc(=S)n3C)CC1	inactive
O=C1C2CCCN2C(c2ccc(Cl)cc2)N1c1nccs1 (configuration not stated)	inactive

Compound	augmentation
O=C(CCSc1nc(-c2ccco2)cc(C(F)(F)F)n1)NCCc1ccccc1	inactive
Cc1cc(NC(=O)CCCN2C(=O)c3cccnc3C2=O)no1	50.9% (active)
COC(=O)c1ccc2c(c1)C(=O)N(C1CCCCC1)C2=O	inactive
COc1ccccc1-c1nc(SCc2ccccn2)n[nH]1	inactive
CC(=O)N1C(=O)C2(C(C#N)=C(N)Oc3cc(C)oc(=O)c32)c2ccccc21 (configuration not stated)	inactive
Cc1cc(C)c2c(n1)nn1c(C3CC3)cc(C(F)(F)F)nc21	inactive
c1ccc(Cn2nnnc2C(c2cccs2)N2CCSCC2)cc1 (configuration not stated)	inactive
O=C(Cn1c(NCCO)nc2ccccc21)c1ccccc1	inactive
Cc1nc2cc(NC(=O)N3c4ccccc4CC3C)ccc2o1 (configuration not stated)	inactive
O=C(NCCN1CCOCC1)NC1(C(F)(F)F)Oc2ccc(Cl)cc2O1 (configuration not stated)	inactive
C=CCn1c(-c2ccc(OC)cc2)nc2ccccc21	inactive
COc1ccccc1C(O)P(=O)(OC(C)C)c1ccc(N(C)C)cc1 (configuration not stated)	inactive
CCOC(=O)c1[nH]c2ccccc2c1NC(=O)C(CC)CC	inactive
CC1/C(=N/O)C(CN(C)C)C2CC1C2(C)C (configuration not stated)	inactive
O=C(CSc1nnnn1-c1ccccc1)Nc1ccc(Cl)cc1	inactive
COc1cc(-c2nc(S(=O)(=O)c3ccccc3)c(N3CCOCC3)o2)cc(OC)c1OC	inactive
O=c1c2cn[nH]c2nc(SCc2ccc3c(c2)OCCO3)n1-c1ccccc1	inactive
CCOC(=O)N1CCN(C(=O)Cn2ncn3nc(-c4cccs4)cc3c2=O)CC1	inactive
CCCCNC(=O)Cn1c(=O)n(C)c2ccccc21	inactive
Cc1ccc2cc3cc(C(=O)NCCN4CCOCC4)oc3nc2c1	inactive
CCc1nc(N[C@@H](Cc2c[nH]c3ccccc23)C(=O)O)c2oc3ccccc3c2n1	inactive
CC1CCN(C(=O)c2ccc(C(=O)N3CCC(C)CC3)cc2)CC1	inactive
COc1ccccc1NC(=O)NC(N)=O	inactive

Compound	augmentation
O=C(Nc1ccccc1-c1nc2ccccc2o1)c1ccc2c(c1)OCCO2	inactive
CC1(C)Cc2ccccc2C(N)=C1C#N	inactive
c1coc(Cn2nnnc2CN2CCN(C3CCCC3)CC2)c1	inactive
CCOc1cc(N2CCOCC2)c(OCC)cc1NC(=O)CSc1cccc[n+]1[O-]	inactive
COc1ccc2nc(NC(=O)c3ccoc3C)sc2c1	inactive
CCOc1ccc(N(C(C)=O)C2C=CS(=O)(=O)C2)cc1 (configuration not stated)	inactive
CC(=O)Nc1cc(N2C(=O)CCC2=O)ccc1Cl	inactive
O=C(Nc1ccc2nc(-c3cccs3)[nH]c2c1)c1ccco1	72.4% (active)
COC(=O)c1ccc(CNC(=O)CSc2nc3sc(C)c(C)c3c(=O)n2C)o1	inactive
Cc1cccc(C(=O)N2CCN(C(=O)c3cccc(C)c3)C(C)C2)c1 (configuration not stated)	inactive
COc1ccc(S(=O)(=O)NCc2ccc(C(=O)O)cc2)cc1	inactive
Cc1cc(C)n(-c2nc3sc4c(c3c3nnc(SCC(N)=O)n23)CC(C)(C)OC4)n1	inactive
O=C(NCCCn1ccnc1)c1cnn2c1NC(c1ccccc1)CC2C(F)(F)F (configuration not stated)	inactive
CCOC(=O)CN1C2=NCCN2c2ccccc21	inactive
Cc1ccc(C)c(CSc2nnc(CCN)o2)c1	inactive
Cc1ccc(C)c(N2CCN(C(=O)c3ccc(CS(=O)(=O)c4ccccc4C)o3)CC2)c1	inactive
COc1ccc(S(=O)(=O)NCCCN2CCOCC2)c2ccccc12	inactive
COc1ccc(S(=O)(=O)Nc2ccc(S(=O)(=O)N3CCCCC3)cc2)cc1OC	inactive
S=C(c1ccc(N2CCOCC2)cc1)N1CCCCC1	inactive
CC(=O)c1ccccc1NS(=O)(=O)c1c(C)nn(-c2ccccc2)c1C	inactive
Cc1ccc2[nH]c(=O)c(C(c3nnnn3CCc3ccccc3)N3CCOCC3)cc2c1 (configuration not stated)	inactive
COc1ccc(Cn2c(CCCO)nc3ccccc32)cc1OC	inactive
Cn1cccc1-c1nc2ccc(NC(=O)c3ccco3)cc2[nH]1	65.1%

Compound	augmentation
CCOC(=O)C1=C(C)NC(=O)NC1c1ccc(OCCO)c(OC)c1 (configuration not stated)	inactive
CC(=O)Nc1ccc(N2CCN(Cc3ccccc3F)CC2)cc1	inactive
Cc1csc(NC(=O)c2ccccc2C(=O)O)n1	inactive
CN(Cc1ccccc1)S(=O)(=O)c1ccc(S(=O)(=O)N2CCN(CCC#N)CC2)cc1	inactive
O=c1cc(NCc2ccccc2)nc2n1CCCS2	inactive
CCN(CC)c1ccc2c(C)c(-c3ccc(N)cc3)c(=O)oc2c1	inactive
CCN(CC)c1ccc2cc(NC(=O)CCC(=O)O)c(=O)oc2c1	inactive
CCC(=O)N1CCc2cc(S(=O)(=O)CCC(=O)Nc3ccc(C)c(F)c3)ccc21	inactive
O=C(CSc1nnc(-c2ccccc2)o1)N1CCc2ccccc2C1	inactive
FC(F)Sc1nnc(-c2cccs2)n1-c1ccccc1	inactive
CCOC(=O)CSc1nnc(CNC(=O)c2ccc(S(=O)(=O)N3CCCC3)cc2)n1C	inactive
COc1ccc(C(=O)Nc2nc(C)c(C(=O)N(C)C)s2)cc1OC	inactive
COc1ccc(-c2nnc(SCC(=O)NC(C)c3ccccc3)o2)cc1 (configuration not stated)	inactive
Cc1cc(=O)n2nc(N3CCCC(C(=O)N4CCc5ccccc54)C3)sc2n1 (configuration not stated)	inactive
O=C1CCCN1CCCNc1ncnc2c1[nH]c1ccc(Cl)cc12	inactive
COC(=O)C1C2C=CC3(CN(CC4CCCO4)C(=O)C13)O2 (configuration not stated)	inactive
CCN1C(=O)c2cccc3c(NC(=O)c4ccc5c(c4)OCCO5)ccc1c23	inactive
COc1ccccc1CN1CC(C(=O)N2CCN(c3ccc(F)cc3)CC2)CC1=O (configuration not stated)	inactive
CC(C)n1nc(C(=O)Nc2nc3ccc(S(C)(=O)=O)cc3s2)c2ccccc2c1=O	inactive
CCOc1ccccc1N1C(=O)CC(Sc2ncccc2C(=O)O)C1=O (configuration not stated)	inactive
CCOc1ccc(NC(=O)CSc2nccn2C)cc1	inactive
C=CCSc1n[nH]c(-c2ccc(OC)cc2)n1	inactive
CCOC(=O)Cc1cc(=O)n2[nH]c(C)c(-c3ccc(OC)cc3)c2n1	inactive

Compound	augmentation
O=C(Nc1cccc(F)c1)c1ccc2c(c1)OCO2	inactive
CCOc1ccccc1N1CC(O)=C(c2nc3ccccc3s2)C1=N	inactive
O=C(CNC(=O)c1cccs1)NCCN1CCN(c2ccccc2F)CC1	inactive
O=C(CSc1nnc(-c2ccncc2)o1)Oc1ccccc1	inactive
CCOC(=O)c1c(NC(=O)Cn2c(=O)oc3ccccc32)oc(C)c1C(C)=O	inactive
N#CCCNCC1(c2ccccc2)CCCC1	inactive
COc1cccc(NC(=O)CSc2nnc(-c3cccs3)n2C)c1	inactive
COc1ccc(NC(=O)CSc2nnc(Cc3cccn3C)n2-c2ccc(F)cc2)cc1	inactive
CCCC(=O)NCCc1cc2c(C)ccc(C)c2[nH]c1=O	inactive
CCOC(=O)C1=C(C)NC2=C(C(=O)CC(C)(C)C2)C1c1ccc(N(C)C)cc1 (configuration not stated)	inactive
COCc1nnc(SCC(=O)NC(C)c2ccccc2)n1-c1ccccc1 (configuration not stated)	inactive
Cc1ccc(CN2C(=O)CCC2C(=O)NCC2CCCO2)cc1 (configuration not stated)	inactive
COCCn1c(CN2CCN(c3cccc(Cl)c3)CC2)nc2c1c(=O)n(C)c(=O)n2C	inactive
O=C(NCCc1c[nH]c2ccccc12)c1cnc2n(c1=O)CCS2	inactive
COc1cc(NC(=O)C2CCCN2S(=O)(=O)c2cccc3cccnc23)cc(OC)c1OC (configuration not stated)	inactive
CCCC(=O)Nc1cc(C)c(NC(=O)c2ccccn2)cn1	inactive
Cc1ccc(S(=O)(=O)N2CCC(C(=O)NCCN3CCCCCC3)CC2)cc1	inactive
Cc1nc2cc(-n3ccc(=O)cc3)ccc2n1-c1ccccc1	inactive
CN(CCNC(=O)c1ccc(N2CCCC2=O)cc1)CCc1ccccc1	inactive
COc1ccc(S(=O)(=O)Nc2ccc(F)c(F)c2)cc1Cl	inactive
